In PubChem BioAssay (Tox21):
Records with an inconclusive call do not appear. Activity calls are given as the source filed them. Calls follow the shape of the dose curve; as a rule, active = well fitted activation curve with a large enough effect in the repeat runs; inconclusive = weak or mixed curves; inactive = no such curve, though single readings can be large or run the other way.
% is scaled to controls: 0 for no effect and ±100 for the full control effect.

Assay: qHTS assay for small molecules that induce genotoxicity in human embryonic kidney cells expressing luciferase-tagged ATAD5 (AID 651632); also: nearly all actives have a fitted effect of over 15% in size
Details: HEK293T ATAD5-luciferase induction, 16 h; series mostly up to 83.3 µM; activation: at the top concentration
Source text: U.S. Tox21 Program National Center for Advancing Translational Sciences [NCATS] NIH Chemical Genomics Center [NCGC] U.S. Environmental Protection Agency [EPA] National Institutes of Environmental Health Sciences [NIEHS] National Toxicology Program [NTP] U.S. Food and Drug Administration [FDA] Tox21 Assay Overview: As cancer cells divide rapidly and during every cell division they need to duplicate their genome by DNA replication. The failure to do so results in the cancer cell death. Based on this concept, many chemotherapeutic agents were developed but have limitations such as low efficacy and severe side effects etc. A new cell based assay was developed to find the compounds that effectively block DNA replication either by directly damaging DNA or by inhibiting other cellular mechanisms. Enhanced Level of Genome Instability Gene 1 (ELG1; human ATAD5) protein levels increase in response to various types of DNA damage. Using a luciferase reporter-gene tagged with ATAD5, a cell-based assay [developed by Kyungjae Myung, NHGRI, NIH] was used to measure the induction of ATAD5 in human embryonic kidney cells (HEK293T). So, increase in luciferase activity can be used to identify the compounds that cause genetic stress.
Tox21 Assay Protocol Summary: For genotoxicity screening, 2,000 cells in 5 uL/well were dispensed into white, solid-bottom 1536-well plates using a Multidrop Combi (Thermo Scientific) dispenser. Following transfer of 23 nL compound or DMSO vehicle by a pin tool, the plates were incubated 16 hr at 37C and 5% CO2. 5 ul Amplite (AAT Bioquest, Inc.) was then added to each plate and following 30 min incubation at room temperature, luciferase activity was quantified on a ViewLux CCD-based plate reader.
With `O=C(CCc1ccc(O)cc1)c1c(O)cc(O)cc1O` the “activation” value was -7.31% [at 95.3 µM] (inactive).
For `c1ccc2c(c1)CCc1ccccc1N2`, the “activation” value was 1.62% [at 95.3 µM] (inactive).
In the case of `CC(CCC(=O)O)C(=O)O` (stereo not given), the “activation” value was -0.664% (inactive).
For `COC(=O)CS`, the “activation” value was 3.17% (inactive).
For `CCOc1ccccc1O[C@H](c1ccccc1)[C@H]1CNCCO1`, the “activation” value was -6.02% (inactive).
For `OC(CCN1CCCC1)(c1ccccc1)C1CCCCC1` (stereo not given), the “activation” value was -1.47% [at 39.1 µM] (inactive).
With `CCOC(=O)c1ccc(OCCN2C[C@H](O)[C@@H](O)[C@H](O)[C@H]2CO)cc1` the “activation” value was 3.33% (inactive).
With `O=c1[nH]c2ccc(Cl)cc2o1` the “activation” value was 1.52% (inactive).
With `CCC(OCCCOC)OC(C)=O` (stereo not given) the “activation” value was 1.69% [at 95.3 µM] (inactive).
For `O=C1c2ccccc2C(=O)N1CCc1noc(-c2ccc(CN3CCCCCC3)s2)n1`, the “activation” value was -8.84% (inactive).
With `O=C1c2ccccc2C(=O)C1(O)O` the “activation” value was 3.83% [at 95.3 µM] (inactive).
For `Cc1ccccc1N=C(N)Nc1ccccc1C`, the “activation” value was -2% (inactive).
For `COc1cc(C(=O)NCCCCCC(=O)O)cc(OC)c1OC`, the “activation” value was -1% (inactive).
For `O[C@@H]1CO[C@H]2[C@@H]1OC[C@@H]2O`, the “activation” value was 1.03% (inactive).
With `CCC=CC#N` the “activation” value was 1.88% (inactive).
For `CC(=O)[C@H]1[C@H](C#N)C[C@H]2[C@@H]3CC=C4C[C@@H](O)CC[C@]4(C)[C@H]3CC[C@@]21C`, the “activation” value was -2.68% (inactive).
With `CCCCCCCCCCC(=O)O` the “activation” value was 2.06% [at 95.3 µM] (inactive).
With `CN1CCCN=C1COC(=O)C(O)(c1ccccc1)C1CCCCC1` (stereo not given) the “activation” value was -2.31% (inactive).
For `CC=C(Cl)Cl`, the “activation” value was 1.21% (inactive).
For `O=C1C(=O)c2ccccc2C(O)=C1C1CCC(c2ccc(Cl)cc2)CC1` (stereo not given), the “activation” value was -4.39% [at 39.1 µM] (inactive).
With `Cc1cccc(O)c1N` the “activation” value was 3.69% [at 95.3 µM] (inactive).
For `C1C[C@@H]2[C@H]3CC[C@H](C3)[C@@H]2C1`, the “activation” value was 0.311% (inactive).
For `COc1ccccc1N1CCN(CCCCNC(=O)c2ccc(-c3ccc(C(C)=O)cc3)cc2)CC1`, the “activation” value was -2.59% (inactive).
For `Cc1cc2c(OCC(CNC(C)(C)C)OC(=O)c3ccccc3)cccc2[nH]1` (stereo not given), the “activation” value was -1.95% (inactive).
In the case of `c1ccc2sc(SN(C3CCCCC3)C3CCCCC3)nc2c1`, the “activation” value was -8.08% [at 95.3 µM] (inactive).
In the case of `O=C1c2ccccc2C(=O)c2c(O)c(O)cc(O)c21`, the “activation” value was -3.9% (inactive).
For `CN1CCCC(CC2c3ccccc3Sc3ccccc32)C1` (stereo not given), the “activation” value was -0.815% [at 39.1 µM] (inactive).
In the case of `C=C(C)CCCC(C)CCO` (stereo not given), the “activation” value was 0.615% (inactive).
With `CC(=O)Nc1ccc(C)cc1C` the “activation” value was -4.35% (inactive).
With `O=C1NC(=O)c2cc([N+](=O)[O-])ccc21` the “activation” value was 0.751% [at 95.3 µM] (inactive).
For `O=C(OC(=O)c1ccccc1)c1ccccc1`, the “activation” value was -0.734% [at 95.3 µM] (inactive).
With `CCCCCCCCOc1ccc(C(=O)O)cc1` the “activation” value was 2.4% (inactive).
For `C(=C\c1ccccc1)/c1ccccc1`, the “activation” value was 3.48% [at 95.3 µM] (inactive).
In the case of `CCC(=O)OC`, the “activation” value was -0.303% [at 95.3 µM] (inactive).
For `CC(=O)OCC[N+](C)(C)C`, the “activation” value was 2.49% (inactive).
For `O=C(O)CCc1nc(-c2ccccc2)c(-c2ccccc2)o1`, the “activation” value was 1.35% (inactive).
With `C=C1CCC2CC1C2(C)C` (stereo not given) the “activation” value was 0.522% (inactive).
In the case of `Oc1ccc(Cl)c2cccnc12`, the “activation” value was -6.55% (inactive).
With `CCn1cc(C(=O)O)c(=O)c2cc(F)c(N3CCNCC3)cc21` the Potency was “inactive”.
For `C=C(C)C(=O)OCCCCCCCCCCCCC`, the “activation” value was 3.08% (inactive).
